The list is a sample of the results.
aSyn UTR act – Activators via SNCA 5'UTR binding, MLPCN | activity score, % (tested at 7.5 µM), hits read low | 7.1% of 300,000 active | alpha-synuclein 5'UTR reporter, activators screen; in the data active means activity score below about -60%
Numbers stand for hits; i = inactive.

SMILES	aSyn UTR act
O=C(c1cnn(-c2cccc(F)c2)c1)c1ccccc1O	-194.0
COc1ccc2oc(=O)c(-c3nnc(NCc4ccco4)s3)cc2c1	-253
Cc1ccc(SCn2nnc3ccccc3c2=O)c(C)c1	-146.9
CCc1nnc(NC(=O)C2Cc3ccccc3CN2S(=O)(=O)c2ccc(C)cc2)s1 (stereo unspecified)	-81.2
Brc1ccc(/C=C/C=N/Nc2nc3ccccc3s2)cc1	-72.8
Cc1cc(N/C=C/C(=O)c2ccccc2)ccc1Br	-78
O=C1N/C(=N\N=C\c2cccnc2)SC1Cc1ccc(SC(F)F)cc1 (stereo unspecified)	i
c1ccc(-n2cnc3cc(NCc4ccccn4)ccc32)cc1	-66.1
Cc1ccc(C(=O)OCC(=O)c2c[nH]c3ccccc23)cc1NC(=O)c1ccco1	-70
Oc1ccccc1C1CC(c2cccs2)=NC(c2cccc(Br)c2)N1 (stereo unspecified)	-87
O=C1C=C(N2CCOCC2)c2ccccc2C1=O	i
Brc1ccc(Sc2cnc3ccccc3n2)cc1	-77.1
CC(C)(C)c1ccc(-c2nc(NCc3cccnc3)c3ccccc3n2)cc1	-96
Cc1cccnc1NC(=O)Nc1cccc(Cl)c1	-186
CC(C)(C)c1ccc(C(=O)NCCOc2ccccc2F)cc1	i
Cc1ccc(C(=O)/C=C/c2ccc(-c3ccc(C)cc3)o2)cc1	-73
FCCCOc1ccc(/C=N/OCc2ccc(Cl)cc2)cc1	-70
CCC1(C)Cc2ccccc2-c2nc(NCCO)n(-c3ccc(C)cc3)c(=O)c21 (stereo unspecified)	-63
CC(=O)Nc1nc(-c2ccc3ccccc3c2)cs1	-143
COc1ccc(N2C(=O)c3ccccc3NC2c2ccc(OC)c(Cn3cc([N+](=O)[O-])cn3)c2)cc1 (stereo unspecified)	-87
COc1ccccc1Nc1nc2ccc(C)cc2cc1C#N	-87.2
CCOc1ccc(-c2nc(-c3ccccc3)no2)cc1OCC	-137
Cc1ccc(NC(=O)Nc2ccc3c(c2)OCO3)cc1F	-108.5
O=c1c2[nH]c3ccccc3c2ncn1CCC1=CCCCC1	-121
COc1cccc(C(=O)Nc2ccc(N(C)C)cc2)c1OC	-214
SMILES	aSyn UTR act
O=C(CSc1ncn[nH]1)Nc1nnc(-c2ccccc2)s1	-73.5
CCOC(=O)N1CCN(S(=O)(=O)c2ccc(C(=O)NNc3nc4c(C)cc(C)cc4s3)cc2)CC1	i
CC(/C=N/NC(=O)c1ccccn1)=C\c1ccco1	-75
NC(=O)c1ccccc1N/C=C/C(=O)c1ccc(F)cc1	-64.9
CCc1ccc(-c2cn(C3CCCCC3)c(=S)[nH]2)cc1	-127
C=CCc1ccc(OCCOc2cccc3ccc(C)nc23)c(OC)c1	-69.3
O=C(CCCN1C(=O)S/C(=C\C=C\c2ccccc2)C1=O)Nc1ccc(O)cc1	-125.8
COc1cccc(NC2SC(=O)N(c3ccccc3)C2=O)c1 (stereo unspecified)	-97
CCOC(=O)c1[nH]c2c(c1C)C(=O)CC(c1ccc(F)cc1)C2 (stereo unspecified)	i
CC(=O)Nc1nnc(SCc2ccccc2F)s1	-76
COc1cccc(Nc2nc3ccccc3n3nnnc23)c1	-65
COc1cc(Cl)ccc1OCc1cc(C(=O)NC(C)Cc2cccnc2)no1 (stereo unspecified)	-97
O=C(Nc1ccc2c(c1)CCC2)c1cccc(F)c1	-143
Nc1ccccc1C(=O)NNC(=O)C(=O)/C=C(\O)c1ccccc1	-139
COc1ccc(Cl)cc1C(=O)Nc1ccc2c(c1)OCCO2	-104
Clc1ccc(CSc2snnc2-c2ccccc2)c(Cl)c1	-120.8
CCOC(=O)c1c2c(n(C)c1COC)C(=O)C(=O)c1ccc(Br)cc1-2	i
Clc1ccc(/C(Cc2nc3ccccc3[nH]2)=N\Nc2ccccc2)cc1	-115.1
COc1ccc(/C(N)=N/OC(=O)c2ccc(C)c([N+](=O)[O-])c2)cc1	-165
O=C(CN1CC(=O)Oc2ccccc21)OCC(=O)c1ccccc1	-100
CCCn1c(O)c(C=Nc2ccccc2)sc1=S	-86
O=C(Nc1ccc2c(c1)OCCO2)N1CCN(c2ccc(F)cc2)CC1	-88
CCCc1ccc(-c2cc(C(=O)N/N=C/c3ccc([N+](=O)[O-])o3)c3ccccc3n2)cc1	-74.7
O=C(c1ccccn1)c1cc2ccccc2n1S(=O)(=O)c1ccccc1	-91
O=c1c(-c2ccccc2)c[nH]n1-c1cccc([N+](=O)[O-])c1	-87
SMILES	aSyn UTR act
O=C(Cc1cccs1)Nc1nc(-c2ccccc2)cs1	-81
O=C(Nc1ccc2oc(-c3ccncc3)nc2c1)c1ccc([N+](=O)[O-])o1	-118.3
CC[C@@]1(O)C(=O)OCc2c1cc1n(c2=O)Cc2cc3c(N)cccc3nc2-1	i
CC(=O)Nc1c(C(=O)Nc2ccc3c(c2)OCO3)oc2ccccc12	-88
Nc1c(C(=O)Nc2ccc3c(c2)OCCO3)nnn1Cc1cccc(F)c1	-176
c1ccc(SCc2nc(-c3ccccn3)no2)cc1	-146
COc1ccc(C(=O)Nc2nc3ccccc3[nH]2)cc1OC	-147.1
Cc1ccccc1Cn1c(=O)n(Cc2ccco2)c(=O)c2ccccc21	i
CC1C/C(=C/c2ccccn2)C(=O)/C(=C/c2ccccn2)C1 (stereo unspecified)	i
Cc1cc(C(=O)CSc2nc3ccccc3c(=O)[nH]2)c(C)n1C	-130
CC1CCN(c2ccc(C(=O)NCc3cccs3)cn2)CC1	-106
CCCCC[C@H](O)/C=C/[C@@H]1[C@@H](C/C=C\CCCC(=O)OC)[C@@H](O)C[C@H]1O	i
COc1ccc(-c2csc(NC(=O)CC(C)C)n2)cc1	-127.7
C=CCNC(=S)NC(=O)c1ccc(C)c(Br)c1	-105.7
S=C(NCc1ccccn1)Nc1ccc(Cl)cc1Cl	-129.7
CCn1cnc2cc(NCc3nc4ccccc4n3C)ccc21	-107.7
COc1cc(NC(=O)c2cc3nc(C4CC4)cc(C(F)(F)F)n3n2)c(OC)cc1Cl	-69.9
COc1ccc(CCNC(=O)c2coc(=O)c(Br)c2)cc1	-62.9
O=C(Oc1ccc(/C=N/NC(=O)c2ccccn2)cc1)c1ccc(Br)cc1	-124
CCCC(=O)N/C(N)=N/c1nc2ccccc2o1	-121.5
Cc1ccc2nc(-c3ccc(NS(=O)(=O)c4ccc(F)c(F)c4)cc3)sc2c1	-124
CCc1ccc(-c2cc(C(=O)N3N=C(C(F)F)CC3(O)C(F)F)c3ccccc3n2)cc1 (stereo unspecified)	-67.7
COc1ccc(OC)c(NC(=O)c2cc(-c3c(C)cc(C)cc3O)n[nH]2)c1	-112.3
COc1cc(-c2noc(C)c2/C=C/c2cccc([N+](=O)[O-])c2)cc(OC)c1OC	i
COC(=O)CSc1nc2cc(OC)ccc2cc1C#N	-133.1
SMILES	aSyn UTR act
COc1ccc2[nH]c3c(NCCCN4CCCC4=O)ncnc3c2c1	-96
Cc1ccc2c(c1)COc1c3ccc(C(=O)NCCO)cc3nn1-2	-158
O=C1C2C3C=CC(C3)C2C(=O)N1/N=C/c1cn(Cc2ccccc2)c2ccccc12 (stereo unspecified)	i
COc1ccc(NC(=S)Nn2cnnc2)cc1OC	-95
Cc1ccc(C(=O)O/N=C/c2c(N3CCOCC3)n(C)c3ccccc23)cc1	i
Brc1ccc(COc2cccc3cccnc23)cc1	-81
CC1=C([N+](=O)[O-])C(c2ccccc2)C2=C(N1)c1ccccc1C2=O (stereo unspecified)	i
Clc1ccccc1OCCn1nnc2ccccc21	-169
C/C(=N\NC(=O)c1c(Cl)cnn1C)c1cccc(NC(=O)COc2ccccc2)c1	-87.8
CCn1c(C)c(C)c2cc(C(=O)Nc3cccc(Cl)c3)ccc21	-117
O=C1c2ccccc2NC(c2ccccc2Cl)N1N=C1CCCCCC1 (stereo unspecified)	-178.7
